Assay outcomes deposited in PubChem by National Center for Advancing Translational Sciences (NCATS).
DT40 TDP1 no CPT – qHTS for Inhibitors of human tyrosyl-DNA phosphodiesterase 1 (TDP1): qHTS in cells in absence of CPT. DT40 Tdp1-/- hTDP1 cells, no CPT, ATP luminescence, 48 h. Potency, µM (titrated, usually from 46.2 µM), for inactives: at the top dose activity change, negative = growth inhibition, usual class: inhibitors. 420,000 compounds, 15% hits. AID 686978, 2013; further: on the % scale 0 is the no-effect control and ±100 the full control effect; nearly all actives have a fitted effect of over 55% in size
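Camptothecin absent (DMSO only). Human TDP1-complemented DT40 knockout cells, 400 cells/well, 37 °C for minimum 48 hr; ATP measured via CellTiter-Glo, 30 min dark incubation, luminescence.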
TDP1 cell CPT – growth inhibition of DT40 Tdp1-/-;hTDP1 cells with camptothecin (screen for TDP1 inhibitors) | AID 686979 | chicken DT40 Tdp1-/-;hTDP1 cells + 20 nM CPT, ATP luminescence, 48 h | Potency, µM (doses to about 46.2 µM), for inactives: at the highest dose activity change, negative = growth inhibition, actives largely listed as inhibitors | 420,000 compounds, 12% hits; further: on the % scale 0 is the no-effect control and ±100 the full control effect; nearly all actives have a fitted effect of over 55% in size
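Chicken DT40 Tdp1-/- cells complemented with human TDP1, 400 cells/well, exposed to compounds plus 20 nM camptothecin for at least 48 h at 37 C; viability read as ATP content by CellTiter-Glo luminescence.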
ATXN2 expr inh – inhibitors of ATXN2 expression. AID 1745845. 360,000 compounds, 0.72% hits. Potency, µM (top dose mostly 57 µM), for the others: top-dose activity change, negative = inhibition, most hits filed as inhibitors. HEK-293 ATXN2-luciferase reporter, luminescence, 24 h; further: on the % scale 0 is the no-effect control and ±100 the full control effect; nearly all actives have a fitted effect of over 55% in size
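ATXN2-luciferase reporter cells (luciferase flanked by upstream and downstream ATXN2 gene portions) were treated 24 h at 37 °C with compounds at up to 57 uM. SteadyGlo luminescence gave expression; GF-AFC fluorescence gave viability.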
HepG2 tox-1 – kills HepG2 cells in TGF-b inhibitor counter-screen | 410,000 compounds, 0.76% hits | HepG2 CAGA-GFP viability, ATP luminescence, 18 h | Potency, µM (top dose mostly 46.1 µM), without a hit: at the top dose activity change, negative = cytotoxicity, usual class: cytotoxic
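HepG2 CAGA-GFP cells (1000/well, DMEM with 1% FBS) received compound, then TGF-beta at 500 pg/mL final, and were incubated 18 hours at 37 degrees C. Viability was read by CellTiter-Glo luminescence. Media-only wells were set as complete cell-killing and DMSO as no toxicity.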
ATXN viability – reduces viability in counter-screen for ATXN expression inhibitors; S2 cells (HEK-293 line with an ATXN2-luciferase reporter) viability, CellTiter-Fluor protease fluorescence, 24 h; Potency, µM (doses to about 56.7 µM), most hits filed as cytotoxic; 400,000 compounds, 0.49% hits; AID 651635; further: nearly all actives have a fitted effect of over 40% in size
TGFb inhibitor – TGF-b pathway inhibition; HepG2 CAGA-GFP TGF-b/SMAD3 reporter, GFP fluorescence, 18 h; TGF-beta stimulated, 500 pg/mL final; Potency, µM (titrated, usually from 46.1 µM), for inactives: top-dose activity, negative = inhibition, usual class: inhibitors; 410,000 compounds, 1.2% hits; AID 588855; further: on the % scale 0 is the no-effect control and ±100 the full control effect; nearly all actives have a fitted effect of over 65% in size
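Read-out: total well GFP (ex488/em500-530) summed from mean per-cell fluorescence. Cells: HEPG2 CAGA-GFP, 1% FBS DMEM, 18 h at 37 degrees C with 500 pg/mL final TGF-beta. Unstimulated wells served as the full-inhibition control; stimulated DMSO wells = 0%.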
TGFb confirm – confirmation of TGF-b signaling inhibitors in HepG2 reporter cells; shares compounds with TGFb inhibitor; HepG2 CAGA-GFP TGF-b reporter, GFP fluorescence, 18 h; cells stimulated with TGF-beta, 500 pg/mL; Potency, µM (doses to about 46.1 µM), inactives show at the highest dose activity, negative = inhibition, actives largely listed as inhibitors; 1,600 compounds, 63% hits; further: on the % scale 0 is the no-effect control and ±100 the full control effect; nearly all actives have a fitted effect of over 65% in size
HepG2 tox-2 – counter-screen for TGF-b inhibitors: cytotoxicity in HepG2 cells. shares compounds with TGFb inhibitor. HepG2 CAGA-GFP viability, ATP luminescence, 18 h; cells stimulated with TGF-beta, 500 pg/mL. Potency, µM (titrated, usually from 46.1 µM), inactives show top-dose activity, negative = cytotoxicity, hits mostly inhibitors. 1,600 compounds, 27% hits. AID 720535; further: on the % scale 0 is the no-effect control and ±100 the full control effect; nearly all actives have a fitted effect of over 70% in size
TGFb CCL64 inh – orthogonal confirmation of TGF-b inhibitors in CCL64 cells; 1,600 compounds, 41% hits; CCL64 CAGA-GFP reporter, TGF-b stimulated, GFP fluorescence, 18 h; Potency, µM (titrated, usually from 46.1 µM), inactives show at the top dose activity, negative = inhibition, most hits filed as inhibitors; shares compounds with TGFb inhibitor; further: nearly all actives have a fitted effect of over 65% in size
COP TGFb inh – validation of TGF-b inhibitors in HepG2 COP promoter reporter | shares compounds with TGFb inhibitor | HepG2 COP-GFP TGF-b reporter, GFP fluorescence, 18 h; cells stimulated by added recombinant TGF-beta | Potency, µM (titrated, usually from 46.1 µM), for inactives: top-dose activity, negative = inhibition, most hits filed as inhibitors | 1,600 compounds, 3% hits | AID 720537; further: nearly all actives have a fitted effect of over 70% in size
Active calls of the source: *; i = inactive; ? = inconclusive; . = no result shown. This is a sample that favours compounds with a hit; in the whole collection about 17% have one here. The call rests on the fitted dose curve; in most records, active means well fitted curve in the direction sought with a large enough effect; inconclusive means small, poorly fitted or top-dose-only effect, or another doubt; inactive means no such curve, though single readings can be large; an effect the other way counts as inactive or inconclusive. Potency means the concentration at half of the fitted maximal effect.

SMILES | DT40 TDP1 no CPT | TDP1 cell CPT | ATXN2 expr inh | HepG2 tox-1 | ATXN viability | TGFb inhibitor | TGFb confirm | HepG2 tox-2 | TGFb CCL64 inh | COP TGFb inh
COc1ccc(CNC(=O)C[C@H]2C[C@H](C(=O)N3CCCCC3)[C@@]3(CCc4ccccc4)c4[nH]c5ccc(Cl)cc5c4CCN3C2=O)cc1OC | 10.3µM* | 10.3µM* | -3.3% | -2.6% | ? | 6.31µM* | 8.2µM* | -17.5% | 6.51µM* | 32.5%
COc1cc(=O)n2c(c1C(=O)N(C)Cc1nonc1C)CCN(C(=O)c1cc(C)ccc1C)CC2 | -3.8% | 5.7% | . | . | i | . | . | . | . | .
CC(C)NC(=O)c1ccc(Cn2c(SCc3ccc(F)cc3)nc3cccnc32)cc1 | -28.8% | -29.2% | . | -18.0% | . | -28.8% | . | . | . | .
CCCOc1ccc(CSc2nc3ccccc3[nH]2)cc1 | 8.2µM* | 8.2µM* | 3.9% | -46.4% | ? | 10µM* | -14.6% | ? | ? | 3.7%
CC(=O)Nc1cc(OC(C)=O)c2nonc2c1OC(C)=O | 18.4µM* | ? | ? | 6.31µM* | . | 2.82µM* | 4.11µM* | 7.31µM* | 20.6µM* | 9.2µM*
Cc1cc(OCCCC(=O)Nc2cccc(-n3cnnn3)c2)ccc1Cl | 11.6µM* | ? | . | -15.9% | ? | 12.6µM* | ? | ? | -2.9% | 64.7%
N#C/C(=N\Nc1ccc(Cl)c(Cl)c1)C(=O)C1CC1 | 6.51µM* | 20.6µM* | -19.2% | -28.9% | . | 7.08µM* | 2.31µM* | 6.51µM* | 6.51µM* | 63.7%
COc1ccc(C=O)cc1COc1ccccc1F | ? | ? | 2.4% | -15.0% | i | 0.0% | . | . | . | .
Cc1nnsc1S(=O)c1ccc(Cl)cc1 (centres undefined) | ? | ? | . | 3.4% | i | -5.7% | . | . | . | .
COc1cc(C(=O)NC2CC(C)CC(C)(C)C2)cc(OC)c1OC (centres undefined) | ? | -26.6% | . | -22.4% | i | ? | . | . | . | .
CC12CCC(=O)N1C(C(=O)NNC(=O)c1ccccc1Cl)CS2 (centres undefined) | -13.0% | -1.4% | . | 12.1% | i | 20.0% | . | . | . | .
CCCCn1c(N)c(N(CCC(C)C)C(=O)CCCc2nc3ccccc3s2)c(=O)[nH]c1=O | 3.2% | 0.3% | 5.8% | 3.2% | i | 6.5% | . | . | . | .
N#CC(OC(=O)c1ccccc1)c1cccc([N+](=O)[O-])c1 (centres undefined) | -11.6% | 3.7% | 8.9% | -1.3% | i | 16.8% | . | . | . | .
